Molecules are shown by their SMILES. Records with an inconclusive call do not appear. The source made the active and inactive calls. The calls were made as follows: active = hit-call score of the fitted dose curve at least 0.9, where 1 is the maximum; inconclusive = response in the unintended direction; inactive = score below 0.9.

Consider 40 molecules from PubChem BioAssay (EPA / NIEHS).

A short description of this assay: Tanguay_ZF_120hpf_NC_legacy: (Legacy) Oregon State University Tanguay Lab 120 Hour Post-fertilization zebrafish Assay for Notochord and Tail Malformation (AID 2283656). Here is the method:
Tanguay_ZF_120hpf_legacy is a whole embryo, multiplexed endpoint assay using zebrafish larvae exposed for 120 hours post fertilization on a 96-well plate.Tanguay_ZF_120hpf_NC_legacy is one of one assay component(s) measured or calculated from the Tanguay_ZF_120hpf_legacy assay. It is designed to make measurements of zebrafish development as detected with brightfield microscopy of developing zebrafish embryos.Data from the assay component Tanguay_ZF_120hpf_NC_legacy was analyzed into 1 assay endpoints. This assay endpoint, Tanguay_ZF_120hpf_NC_legacy, was analyzed in the positive analysis fitting direction relative to DMSO as the negative control and baseline of activity. Using a type of morphology reporter, gain-of-signal activity can be used to understand changes in developmentals as they relate to the whole embryo. To generalize the intended target to other relatable targets, this assay endpoint is annotated to the zebrafish development intended target family, where the subfamily is embryonic notochord morphogenesis.
Zebrafish husbandry: Tropical 5D wild-type adult zebrafish were housed in at an approximate density of 1000 per 100 gallon tank at the Sinnhuber Aquatic Research Laboratory, Oregon State University, Corvallis, OR. Each tank was kept at standard laboratory conditions of 28C on a 14-h light/10-h dark photoperiod in fish water consisting of reverse osmosis water supplemented with a commercially available salt (Instant Ocean). Spawning funnels were placed into the tanks the night prior, and embryos were collected and staged. To increase bioavailability, the chorion was enzymatically removed using pronase (63.6mg/ml, >/= 3.5U/mg, Sigma-Aldrich: P5147) at 4 hours post fertilization (hpf) using a custom automated dechorionator.Chemical exposures: Six hpf dechorionated embryos were placed 1 embryo per well in a 96-well plate prefilled with 90 ul of EM using automated embryo placement systems (AEPS). Ten microliters of each row of dilution plate 2 was added to 2 exposure plates. The final DMSO concentration used was 0.64% (vol/vol). Thirty-two embryos were also exposed to 5uM trimethyltin chloride (positive control). Plates were sealed to prevent evaporation and foil covered to reduce light exposure and kept in a 28C incubator. Embryos were statically exposed until 120 hpf. At 24 hpf, embryos were assessed for photomotor response using a custom photomotor response analysis tool (PRAT) and for developmental toxicity endpoints (MO24: mortality at 24 hpf, DP: developmental progression, SM: spontaneous movement, and NC: notochord distortion). At 120 hpf, locomotor activity was measured using Viewpoint Zebralab and assessed for 18 endpoints. Zebrafish acquisition and analysis program (ZAAP), a custom program designed to inventory, acquire, and manage zebrafish data, was used to collect developmental endpoints as either present or absent (i.e., binary responses were recorded). If mortality occurred for an embryo (at either 24 or 120 hpf), the non-mortality endpoints were not measured.
As to `CCCOC(=O)c1ccc(C(=O)OCCC)nc1`, the result was inactive. Regarding `S=C(S)NCCNC(=S)S.[Mn+2].[S-]C([S-])=NCCN=C([S-])[S-].[Zn+2]`, the outcome was inactive. In the case of `CCC(C)OC(=O)N1CCCCC1CCO` (stereo not given), the molecule was called inactive.

Consider `CCN(CC)C(=O)c1cccc(C)c1`, for which the result was inactive. For `CCCCC(CC)CN1C(=O)C2C3C=CC(C3)C2C1=O` (stereo not given), the outcome was inactive. With `O=C(Nc1ccc([N+](=O)[O-])cc1Cl)c1cc(Cl)ccc1O`, the molecule was classed as inactive. Regarding `CC(C)(c1ccc(O)cc1)c1ccc(O)cc1`, the result was inactive. As for `CCOC(=O)c1ccc(O)cc1`, the call was inactive. Turning to `CCSC(=O)N(CC(C)C)CC(C)C`, the call was inactive. With `CCNc1nc(N)nc(Cl)n1`, the molecule was classed as inactive.

With `c1ccc2[nH]c(-c3cscn3)nc2c1`, the molecule was called inactive. As to `CC(C)(C)[C@@H](O)[C@@H](Cc1ccc(Cl)cc1)n1cncn1`, the outcome was inactive.

On to `CCCCC(CC)COC(=O)c1ccccc1C(=O)O` (stereo not given), for which the outcome was inactive. Turning to `CCN(Cc1c(F)cccc1Cl)c1c([N+](=O)[O-])cc(C(F)(F)F)cc1[N+](=O)[O-]`, the result was inactive.

With `CCOC(=O)NCCOc1ccc(Oc2ccccc2)cc1`, the result was inactive. As for `O=C(c1ccc(O)cc1O)c1ccc(O)cc1O`, the call was inactive. In the case of `CCCCOC(=O)C(C)Oc1ccc(Oc2ccc(C(F)(F)F)cn2)cc1` (stereo not given) it was “inactive”; in that of `CCCCOCCOCCOCc1cc2c(cc1CCC)OCO2`, “inactive”. As for `CCCCCCC(C)OC(=O)COc1nc(F)c(Cl)c(N)c1Cl` (stereo not given), the outcome was inactive. Then `CN(C)C(=O)Nc1ccc(Cl)c(Cl)c1`, with “inactive”. As to `CC(C)CCCCCCc1ccc(O)cc1`, the call was inactive. Take `Oc1ccc(C(c2ccc(O)cc2)C(Cl)(Cl)Cl)cc1`: the call was inactive. Take `CCOC(=O)C(C)Oc1ccc(Oc2nc3ccc(Cl)cc3o2)cc1` (stereo not given): the call was inactive.

Consider `CC1(C)C(C=C(Cl)Cl)C1C(=O)OCc1cccc(Oc2ccccc2)c1` (stereo not given), for which the outcome was inactive. Then `CCCN(CCC)C(=O)SCC`, with “inactive”. In the case of `C#C[C@]1(O)CC[C@H]2[C@@H]3CCC4=CC(=O)CC[C@@H]4[C@H]3CC[C@@]21CC` it was “inactive”. Then `CSC(=O)c1cccc2nnsc12`, with “inactive”; and `C=CCOC(Cn1ccnc1)c1ccc(Cl)cc1Cl` (stereo not given), with “inactive”.

With `COC(=O)c1ccccc1C(=O)O`, the molecule was classed as inactive. On to `COc1c(Cl)ccc(Cl)c1C(=O)O`, for which the outcome was inactive.

For `C[C@]12C[C@H](O)[C@H]3[C@@H](CCC4=CC(=O)CC[C@@]43C)[C@@H]1CC[C@@H]2C(=O)CO`, the molecule was called inactive. In the case of `O=C(c1ccccc1)C1CCCCC1` it was “inactive”; in that of `CC(=O)S[C@@H]1CC2=CC(=O)CC[C@]2(C)[C@H]2CC[C@@]3(C)[C@@H](CC[C@@]34CCC(=O)O4)[C@H]12`, “inactive”; in that of `c1ccc(Nc2ccccc2)cc1`, “inactive”. In the case of `COCCO`, the molecule was classed as inactive. Then `COC(=O)c1ccc(I)cc1S(=O)(=O)NC(=O)Nc1nc(C)nc(OC)n1`, with “inactive”; and `CCOC(=O)COc1cc(-n2ncc(C(F)(F)F)c(C)c2=O)c(F)cc1Cl`, with “inactive”. Take `CCCOC(=O)NCCCN(C)C`: the outcome was inactive. As to `O=C(O)C1(C(=O)Nc2ccc(Cl)cc2Cl)CC1`, the call was inactive. In the case of `S=C([S-])NCCNC(=S)[S-].[Mn+2]` it was “inactive”.
